Reference: PubChem BioAssay
Results with a measured potency or affinity are listed apart. Inconclusive results are not listed. Calls of active or inactive are those of the source. Unless noted, the rule behind the calls is not given here.

Columns and labels:
[1] = RMG-1 ovarian cancer cell viability loss – cherry-pick, dose response (AID 687029;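 active = signal drop whose fitted half-maximal concentration is at most twice the top valid dose, in every test run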;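 note: cells exposed to compound for 96 hours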)
[2] = IOSE-T80 viability loss, PAX8-independent line – cell-based, cherry-pick, selectivity assay for PAX8 inhibitor project, dose response (AID 687032;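 active = fitted half-maximal concentration for viability loss no higher than twice the top valid dose, in every repeat run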;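 note: cells exposed to compound for 96 h before reading; 0% = neutral control wells and -100% = 2 µM mitoxantrone kill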)
[3] = CMV-driven luciferase expression suppression in HEK293 – cell-based, luminescence, dry powder, counter-screen for Pax8 inhibitor project, dose response (AID 743020;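 active = signal-lowering compounds whose fitted half-maximal concentration is at or below twice the top tested dose in every run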;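 note: HEK293 cells stably expressing the CMV luciferase reporter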)
[4] = general cell-killing toxicity readout – plate reader, dry powder samples, cytotoxicity control for PAX8 inhibitor project, dose response (AID 743021)
[5] = IGROV1 cell killing – plate reader, dry powder samples, PAX8 inhibitor project, dose response (AID 743043);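 note: more negative means fewer viable cells or more cytotoxicity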
[6] = OVCAR-3 cell viability loss – plate reader, dry powder samples, PAX8 inhibitor project, dose response (AID 743044); details: max activity: at 35 µM, hits give low values unless noted
[7] = toxicity toward immortalized ovarian surface epithelium – cell-based, plate reader, dry powder samples, cytotoxicity control for PAX8 inhibitor project, dose response (AID 743045);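 note: 0% = neutral control median and -100% = positive control median; more negative values mean more cell killing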
[8] = A2780 cell killing – plate reader, dry powder samples, cytotoxicity control, dose response (AID 743046);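 note: 0% = neutral control wells and -100% = cytotoxic reference compound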
[9] = A549 cell cytotoxicity, dose response, cytotoxicity control, plate reader, cherry-pick, antagonist series (AID 743412);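 note: 0% = neutral control wells and -100% = positive control wells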
[10] = toxicity toward HepG2 liver cells – cell-based, plate reader, cherry-pick, antagonist series, cytotoxicity control, dose response (AID 743416);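 note: 0% = neutral control wells and -100% = positive control wells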
[11] = OVCAR8 cell viability loss – plate reader, dry powder samples, PAX8 project, dose response (AID 743197)

Measured: max activity

O=C(CN1C(=O)c2ccccc2S1(=O)=O)c1ccccc1Cl
not listed: [11]
inactive: all other assays above

C[C@H]1CCCCO[C@H](CN(C)S(=O)(=O)c2ccc(Cl)cc2)[C@@H](C)CN([C@@H](C)CO)C(=O)c2cc(NS(=O)(=O)c3ccc(F)cc3)ccc2O1
inactive: [1] | [2] | [3] | [4] | [5] | [6] -9.44% [at 4.2 µM, hits give low values] | [7] | [11]

C[C@@H]1CCCCO[C@H](CN(C)Cc2ccc(C(F)(F)F)cc2)[C@H](C)CN([C@H](C)CO)C(=O)c2cc(NC(=O)Nc3ccc(F)cc3)ccc2O1
inactive: [1] | [2] | [3] | [4] | [5] | [6] 10.2% [at 1 µM, hits give low values] | [7] | [8] | [11]

C[C@H]1CCCCO[C@@H](CN(C)S(=O)(=O)c2cccs2)[C@@H](C)CN([C@@H](C)CO)C(=O)c2cc(NS(=O)(=O)c3ccc(Cl)cc3)ccc2O1
inactive: [1] | [2] | [3] | [4] | [5] | [7]

C[C@@H]1CCCCO[C@@H](CN(C)C(=O)Nc2cccc3ccccc23)[C@H](C)CN([C@H](C)CO)C(=O)c2cc(NS(=O)(=O)c3ccc(Cl)cc3)ccc2O1
inactive: [1] | [2] | [3] | [4] | [5] | [7]

C[C@@H]1CN([C@H](C)CO)C(=O)c2cc(NC(=O)Nc3ccc(C(F)(F)F)cc3)ccc2O[C@@H](C)CCCCO[C@H]1CN(C)Cc1ccc(Cl)c(Cl)c1
inactive: [1] | [2] | [3] | [4] | [5] | [6] 8.01% [at 8 µM, hits give low values] | [7] | [8] | [11]

C[C@@H]1CN([C@H](C)CO)C(=O)c2cc(NS(=O)(=O)c3ccc(F)cc3)ccc2O[C@@H](C)CCCCO[C@H]1CN(C)S(=O)(=O)c1ccc(Cl)cc1
inactive: [1] | [2] | [3] | [4] | [5] | [7]

Cc1ccc(S(=O)(=O)Nc2ccc3c(c2)C(=O)N([C@@H](C)CO)C[C@@H](C)[C@H](CN(C)S(=O)(=O)c2ccc(Cl)cc2)OCCCC[C@@H](C)O3)cc1
inactive: [1] | [2] | [3] | [4] | [5] | [6] 20.2% [at 0.26 µM, hits give low values] | [7] | [11]

C[C@@H]1CN([C@H](C)CO)C(=O)c2cc(NS(=O)(=O)c3ccc(Cl)cc3)ccc2O[C@@H](C)CCCCO[C@H]1CN(C)C(=O)C1CCCCC1
inactive: [1] | [2] | [3] | [4] | [5] | [6] -15.5% [at 0.56 µM, hits give low values] | [7] | [11]

C[C@@H]1CCCCO[C@H](CN(C)C(=O)NC2CCCCC2)[C@@H](C)CN([C@@H](C)CO)C(=O)c2cc(NC(=O)Nc3ccc(C(F)(F)F)cc3)ccc2O1
inactive: [1] | [2] | [3] | [4] | [5] | [6] 18.6% [at 2.1 µM, hits give low values] | [7] | [8] | [11]

C[C@@H]1CN([C@H](C)CO)C(=O)c2cc(NS(=O)(=O)c3ccc(F)cc3)ccc2O[C@@H](C)CCCCO[C@H]1CN(C)Cc1ccccc1
inactive: [1] | [2] | [3] | [4] | [5] | [6] 22.1% [at 1 µM, hits give low values] | [7] | [11]

C[C@H]1CN([C@@H](C)CO)C(=O)Cc2cc(NC(=O)Nc3ccc(C(F)(F)F)cc3)ccc2O[C@H]1CN(C)C(=O)Nc1ccc(C(F)(F)F)cc1
inactive: [1] | [2] | [3] | [4] | [5] | [6] 24.3% [at 0.56 µM, hits give low values] | [7] | [11]

C[C@@H]1CN([C@H](C)CO)C(=O)c2cc(NC(=O)Nc3ccc(F)cc3)ccc2O[C@@H](C)CCCCO[C@H]1CN(C)S(=O)(=O)c1ccc(F)cc1
inactive: [1] | [2] | [3] | [4] | [5] | [6] -9.65% [at 0.5 µM, hits give low values] | [7] | [11]

COc1cccc(S(=O)(=O)N2CC[C@@H]3[C@H](CO)Nc4ccc(C5=CCCCC5)cc4[C@@H]32)c1
inactive: [1] | [2] | [3] | [4] | [5] | [6] 12.1% [at 0.5 µM, hits give low values] | [7] | [11]

C[C@@H]1CN([C@H](C)CO)C(=O)c2c(c3ccccc3n2C)-c2ccccc2CO[C@H]1CN(C)S(=O)(=O)c1cccc(F)c1
inactive: [1] | [2] | [3] | [4] | [5] | [6] -15.8% [at 0.26 µM, hits give low values] | [7] | [11]

C[C@@H]1CCCCO[C@@H](CN(C)Cc2ccc(Cl)c(Cl)c2)[C@H](C)CN([C@@H](C)CO)C(=O)c2cc(NC(=O)Nc3ccccc3)ccc2O1
inactive: [1] | [2] | [3] | [4] | [5] | [6] 10.2% [at 16 µM, hits give low values] | [7] | [11]

N#Cc1cccc(-c2ccc3c(c2)[C@@H]2[C@@H](CCN2S(=O)(=O)c2ccc(F)cc2)[C@@H](CO)N3)c1
inactive: [1] | [2] | [3] | [4] | [5] | [6] 5.91% | [7] | [11]

C[C@H](CO)N1C[C@H](C)[C@H](CN(C)Cc2ccc(Cl)c(Cl)c2)OCCCC[C@H](C)Oc2ccc(NC(=O)NC3CCCCC3)cc2C1=O
inactive: [1] | [2] | [3] | [4] | [5] | [6] -2.95% | [7] | [8] | [11]

C[C@H](CO)N1C[C@H](C)[C@@H](CN(C)C(=O)NC2CCCCC2)Oc2cc(C#Cc3ccc(F)cc3)ccc2S1(=O)=O
inactive: [1] | [2] | [3] | [4] | [5] | [6] 10.3% [at 2.1 µM, hits give low values] | [7] | [8] | [11]

COc1ccc(S(=O)(=O)Nc2ccc3c(c2)C(=O)N([C@@H](C)CO)C[C@H](C)[C@@H](CN(C)Cc2ccc(C(F)(F)F)cc2)OCCCC[C@@H](C)O3)cc1
inactive: [1] | [2] | [3] | [4] | [5] | [7]

Cc1noc(C)c1NC(=O)Nc1cccc2c1O[C@H](CN(C)Cc1ccc(C(F)(F)F)cc1)[C@H](C)CN([C@@H](C)CO)C2=O
inactive: [1] | [2] | [3] | [4] | [5] | [6] -18.3% | [7] | [11]

C[C@@H]1CCCCO[C@H](CN(C)S(=O)(=O)c2ccc(Cl)cc2)[C@@H](C)CN([C@@H](C)CO)C(=O)c2cc(NS(=O)(=O)c3ccc(F)cc3)ccc2O1
inactive: [1] | [2] | [3] | [4] | [5] | [7]

C[C@@H]1CCCCO[C@@H](CN(C)Cc2ccc(Cl)c(Cl)c2)[C@H](C)CN([C@H](C)CO)C(=O)c2cc(NC(=O)Nc3ccccc3)ccc2O1
inactive: [1] | [2] | [3] | [4] | [5] | [6] 13.2% [at 0.5 µM, hits give low values] | [7] | [8] | [11]

Cc1ccc(S(=O)(=O)Nc2ccc3c(c2)C(=O)N([C@@H](C)CO)C[C@@H](C)[C@H](CN(C)Cc2ccc(Cl)c(Cl)c2)OCCCC[C@@H](C)O3)cc1
inactive: [1] | [2] | [3] | [4] | [5] | [6] -18.1% [at 4.2 µM, hits give low values] | [7] | [8] | [11]

Cc1noc(C)c1S(=O)(=O)N(C)C[C@H]1OCCCC[C@@H](C)Oc2ccc(NS(=O)(=O)c3ccc(Cl)cc3)cc2C(=O)N([C@@H](C)CO)C[C@H]1C
inactive: [1] | [2] | [3] | [4] | [5] | [6] -28.8% [at 2.1 µM, hits give low values] | [7] | [11]

C[C@@H]1CN([C@@H](C)CO)C(=O)c2cc(NS(=O)(=O)c3ccccc3)ccc2O[C@@H](C)CCCCO[C@@H]1CN(C)Cc1ccc(C(F)(F)F)cc1
inactive: [1] | [2] | [3] | [4] | [5] | [6] -5.59% | [7] | [8] | [11]

N#C[C@H]1[C@H](c2ccc(C#CC3CCCCC3)cc2)[C@H](CO)N1C(=O)Nc1ccc(F)cc1
inactive: [1] | [2] | [3] | [4] | [5] | [6] -34% [at 0.5 µM, hits give low values] | [7] | [11]

C[C@@H]1CCCCO[C@@H](CN(C)Cc2ccc(Cl)c(Cl)c2)[C@H](C)CN([C@H](C)CO)C(=O)c2cc(NC(=O)c3ccccc3)ccc2O1
inactive: [1] | [2] | [3] | [4] | [5] | [7]

CC(C)CC#Cc1ccc([C@@H]2[C@@H](CO)N3CCCCN(S(=O)(=O)c4ccc(F)cc4)C[C@H]23)cc1
inactive: [1] | [2] | [3] | [4] | [5] | [6] 15.4% [at 16 µM, hits give low values] | [7] | [11]

C[C@H]1CCCCO[C@@H](CN(C)S(=O)(=O)c2cccs2)[C@@H](C)CN([C@@H](C)CO)C(=O)c2cc(NC(=O)NC3CCCCC3)ccc2O1
inactive: [1] | [2] | [3] | [4] | [5] | [6] -5.85% [at 8 µM, hits give low values] | [7] | [8] | [11]

C[C@@H]1CCCCO[C@@H](CN(C)C(=O)NC2CCCCC2)[C@H](C)CN([C@@H](C)CO)C(=O)c2cc(NC(=O)Nc3ccc(C(F)(F)F)cc3)ccc2O1
inactive: [1] | [2] | [3] | [4] | [5] | [7]
